Several values for one entry are separate records, joined by “and”; a condition that tells them apart may be missing. Equal values may be shown once. Compounds without any hit were thinned out: in the full panel of roughly 83,000, 20% have a hit.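 Negative percent growth values reflect cell death: -40 means 40% of the cells present at the start died, and -100 means all died.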 A number with no mark means an inactive call. Activity calls are given as the source filed them. Where a SMILES comes first, the peptide text is derived from it. The star is where a group is joined. Trt = c1ccc(C(c2ccccc2)(c2ccccc2)*)cc1; Cbz = O=C(OCc1ccccc1)*
Tested on: NCI-H460 lung
Assay: NCI-60 one-dose screen, 48 h (100 = growth as untreated, 0 = no growth, -100 = all killed)
Settings: 10 µM
Procedure: Growth inhibition of the NCI-H460 human Non-Small Cell Lung tumor cell line is measured as a screen for anti-cancer activity. Cells are grown in 96 well plates and exposed to the test compound for 48 hours. Compounds are tested at a single concentration, which is 10^-5 M for most compounds. The reported endpoint is percent growth (GI% or GIPRCNT), where numbers from 0 - 100% represent growth inhibition, and numbers from -100% - 0 represent cell death. For example, a value of 40 represents 60% growth inhibition. A value of 0 means no net growth occurred over the course of the experiment. A value of -40 indicates 40% of cells at the beginning of the experiment died by the end of the experiment. A value of -100 means all cells are dead at the end of the experiment.
NCI-60 Human Tumor Cell Lines Screen was performed using the standard one-dose NCI protocol, which is described in more detail at https://dtp.cancer.gov/discovery_development/nci-60/default.htm.
Compounds with GIPRCNT values below 10 were considered active. Activity score was based on GIPRCNT using the following formula: […]
Score is 0 for GIPRCNT values of 100 or above, 50 for GIPRCNT values of 0, and 100 for GIPRCNT values of -100.

| SMILES | growth [%] |
| --- | --- |
| O=C(Nc1cccc(Br)c1)Oc1cccc2cccnc12 | 104 |

Same assay, conditions: 10 µM unless noted

| SMILES | growth |
| --- | --- |
| CCC(CC)COC(=O)c1ccc(O)c(O)c1 | 73.8% |
| Nc1ccc(SSc2ccc(N)cc2)cc1 | 100% |
| COC(=O)c1nc(=S)[nH]c(C(=O)OC)c1C(=O)c1ccccn1 | 38.6% |
| COc1ccccc1OC(=O)Oc1ccccc1OC | 108% and 104% |
| O=C(Nc1ccc(F)cc1)ON=C1CCCCC1 | 104% [100 µM] |
| N#CSCc1ccc(Cl)c(CSC#N)c1 | 16.3% |
| Cc1cc(N)c2ccccc2[n+]1CCCCCCCCCC[n+]1c(C)cc(N)c2ccccc21 | 1.44% (active) and -18.2% (active) |
| CC1(C)CC([P+](c2ccccc2)(c2ccccc2)c2ccccc2)=NN1 | 17.2% |
| CN=C(N)N/N=C(\C)c1ccc2c(c1)Cc1cc(/C(C)=N/NC(N)=NC)ccc1-2 | -69.9% (active) |
| CC1OC2CC(=O)OC2C2=C1C(=O)c1c(O)cccc1C2=O (stereo not given) | -0.634% (active) |
| O=C1OCc2cccc3cccc1c23 | 104% |
| Oc1c(Cl)c2ccccc2c2ccccc12 | 116% |
| c1ccc2c(c1)Nc1cc3ccccc3cc1N2 | 51.7% |
| COC(=O)[C@@]12OC[C@]34[C@H]([C@@H](O)[C@@H]1O)[C@@]1(C)[C@H](O)C(=O)C=C(C)[C@@H]1C[C@H]3OC(=O)C(OC(C)=O)[C@@H]24 (stereo not given in full) | -43.4% (active) |
| CCCCCCCCCCCCCCCC[N+](C)(CCO)Cc1cnc[nH]1 (stereo not given) | -93.3% (active) |
| CCCCCCC(C)c1ccccc1O (stereo not given) (tested in a mixture with another compound) | 101% |
| Cc1ccnc2c1ccc1c(C)ccnc12 | 5.29% (active) |
| CC(=Nc1ccc(N(C)C)cc1)c1ccccc1 | 34.2% |
| Cc1ccc2nc(-[n+]3cc4ccccc4cc3C)ccc2c1 | 29.5% |

| SMILES | growth |
| --- | --- |
| CC(=O)Nc1cccc2cc(O)ccc12 | 114% and 103% and 105% |
| O=C(O)c1ccc2c3c(ncnc13)-c1ccccc1C2=O | 11.5% |
| CCCCCCCCCCCCCCCCCCOP(=O)([O-])OC1CC[N+](C)(C)CC1 | 1.19% (active) and -34.8% (active) |
| O=C(Nc1cccc(Br)c1)Oc1ccc(Cl)c2cccnc12 | 12.2% [100 µM] |
| COC(=O)C(CSC(c1ccccc1)(c1ccccc1)c1ccccc1)NC(=O)C(CC(N)=O)NC(=O)OCc1ccccc1 (stereo not drawn) (Cbz-Asn-Cys(Trt)-OMe; configuration not given here) | 31.2% |
| O=C1C2=C(Nc3cc([N+](=O)[O-])ccc3N2)OC1c1c2ccccc2cc2ccccc12 (stereo not given) | 46% |
| O=C(CC1(O)C(=O)Nc2c(Cl)ccc(Cl)c21)c1ccc(Cl)cc1Cl (stereo not given) | 108% |
| CNC(=O)N/N=C/c1ccc([N+](=O)[O-])o1 | 109% |
| CCC1OC(OC)C=CC1=O (stereo not given) | 108% |
| CC1OC(OC2C(OC3CCC4(C)C(CCC5(C)C4CC=C4C6CC(C)(C)CCC6(CO)C(O)CC45C)C3(C)C)OC(C(=O)O)C(OC3OC(COC4OC(CO)C(O)C(O)C4O)C(O)C(O)C3O)C2O)C(O)C(O)C1O (stereo not given) | 15.4% |
| CN1c2ccccc2C(C)(C)C12C=Cc1cc(O)ccc1O2 (stereo not given) | 67.9% |
| CN(C)C(=O)SC1=C(c2c(Cl)cccc2Cl)C(=O)c2ccccc21 | 98.7% |
| O=C(Nc1ccccc1)c1cc(Cl)ccc1O | 37.4% |
| O=C(Nc1ccccc1)Oc1c(Cl)c(Cl)c(Cl)c(Cl)c1Cl | 109% and 103% |
| Nc1nc(N)c2c(ccc3c2ccn3Cc2cccc([N+](=O)[O-])c2)n1 | -88.6% (active) |
| CC(=O)C(=Cc1ccc(C=C(C(C)=O)C(C)=O)cc1)C(C)=O | 36.2% |
| Cc1ccc(NS(=O)(=O)c2ccc(C)cc2)cc1 | 107% and 106% |
| CCN1/C(=C\c2cc[n+](CC)c3ccccc23)C=Cc2ccccc21 | -32.8% (active) |
| COC(=O)Nc1nc2ccc(C(=O)c3ccccc3)cc2[nH]1 | 6.48% (active) and 1.24% (active) and -0.135% (active) |

Same assay, conditions: 100 µM

| SMILES | growth |
| --- | --- |
| O=C(Nc1cccc(Br)c1)Oc1cccc2cccnc12 | 8.11% (active) |

From PubChem BioAssay (NCI)
